We go through 14 compounds from PubChem BioAssay (NCATS).

Activity calls are given as the source filed them. Calls follow the shape of the dose curve; as a rule, active = well fitted activation curve with a large enough effect; inconclusive = small, poorly fitted or top-dose-only effect; inactive = no such curve, though single readings can be large or run the other way.
Potency is read from the fitted curve at half-maximal effect.

Chain of Cytochrome P450 3A4 (Homo sapiens) (P08684 whole entry, looked up): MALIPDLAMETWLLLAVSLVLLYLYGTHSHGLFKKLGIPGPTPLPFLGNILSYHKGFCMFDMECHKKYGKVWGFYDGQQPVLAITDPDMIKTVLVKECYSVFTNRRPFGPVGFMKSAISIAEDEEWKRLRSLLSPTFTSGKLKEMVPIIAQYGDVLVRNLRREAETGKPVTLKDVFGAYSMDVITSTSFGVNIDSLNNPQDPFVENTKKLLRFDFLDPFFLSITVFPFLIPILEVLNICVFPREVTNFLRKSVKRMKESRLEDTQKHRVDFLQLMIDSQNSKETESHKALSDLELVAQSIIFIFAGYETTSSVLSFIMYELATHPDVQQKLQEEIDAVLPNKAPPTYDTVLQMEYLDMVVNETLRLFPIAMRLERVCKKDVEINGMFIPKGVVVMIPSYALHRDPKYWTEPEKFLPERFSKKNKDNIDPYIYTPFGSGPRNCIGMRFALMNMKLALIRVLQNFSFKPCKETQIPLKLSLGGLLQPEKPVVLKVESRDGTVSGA

The test concerns the target Cytochrome P450 3A4 (Homo sapiens) (UniProt P08684). The test is described as follows: qHTS Assay for Activators of Cytochrome P450 3A4 (AID 885). Also: nearly all actives have a fitted effect of over 65% in size. To be noted: recombinant CYP3A4, Luciferin-PPXE luminescence, 60 min; series mostly up to 57.1 µM; activity change, positive = activation: at the top concentration. As to the method:
NIH Molecular Libraries Screening Centers Network [MLSCN]
NIH Chemical Genomics Center [NCGC]
The P450 gene superfamily is involved in the metabolism and clearance of xenobiotics. This assay used human CYP3A4 to measure the dealkylation of luciferin-6' phenylpiperazinylyl (Luciferin-PPXE; […]) to luciferin. The luciferin is then measured by luminescence after the addition of a luciferase detection reagent. Luciferin-PPXE concentration in the assay was equal to its KM for CYP3A4. Inhibitors and some substrates limit the production of luciferin, and decrease measured luminescence; activators increase the production of luciferin and luminescence.
NCGC Assay Protocol Summary:
Two uL of enzyme and substrate mix (final concentrations: 20nM CYP3A4, 25uM Luciferin-PPXE, 200mM KPO4) were dispensed into a white, solid bottom 1536-well microtiter plate. 23nL of compound was transferred by a pin tool. The plate was incubated at RT for 10 min. Two uL of an NADPH regeneration solution (Promega supplied reagent) was dispensed and the reaction was allowed to continue for 60 min at RT. Then the reaction was stopped by reconstituted luciferin detection buffer. After another 20 min of incubation the plate was read on the ViewLux (Perkin Elmer) at 60 sec exposure and 2x2 binning. This protocol was carried out with Promega-Glo reagents and further information can be found at http://www.promega.com/tbs/tb325/tb325.pdf. Data were normalized to the to AC100 inhibition (57 uM ketoconazole).
Keywords: P450, CYP2D6, Luciferase, MLSMR, MLSCN, NIH Roadmap, qHTS, NCGC
For orientation: qHTS replaces the single test concentration by a dilution series.
With `Cc1cc(-c2ccc(N=Nc3ccc4c(S(=O)(=O)O)cc(S(=O)(=O)O)c(N)c4c3O)c(C)c2)ccc1N=Nc1ccc2c(S(=O)(=O)O)cc(S(=O)(=O)O)c(N)c2c1O`, the “activity change, positive = activation” value was -66.2% (inactive).

Consider `Nc1ccc(N=Nc2ccccc2)c(N)n1`, for which the Potency entry is “inactive”.

Regarding `CC(C)c1nc(N(C)S(C)(=O)=O)nc(-c2ccc(F)cc2)c1/C=C/C(O)CC(O)CC(=O)O` (centres undefined), the “activity change, positive = activation” value is -58.7% (inactive).

With `O=C1c2ccccc2C(=O)c2c1ccc(O)c2O`, the “activity change, positive = activation” value was -71.8% (inactive).

`Cc1cc(C)c(NC(=O)C[C@H](CC(=O)O)c2cccc3ccccc23)c(C(=O)N2CCC3(CCCC3)CC2)c1`: the “activity change, positive = activation” value is -83.6% (inactive).

In the case of `C=C1C(CCl)(CCl)C2(Cl)C(Cl)C(Cl)C1(Cl)C2(Cl)Cl` (centres undefined), the “activity change, positive = activation” value was -61.9% (inactive).

Consider `CC(C)(C)CC(C)(C)c1ccc(OCCO)cc1`, for which the “activity change, positive = activation” value is -51.4% (inactive).

Turning to `CC(=O)[C@H]1CC[C@H]2[C@@H]3C=CC4=CC(=O)CC[C@@]4(C)[C@H]3CC[C@]12C`, the Potency was 7.94 µM (active).

On to `Cc1cccc(C)c1NC(=O)C1CCCCN1C` (centres undefined), for which the “activity change, positive = activation” value is -38.4% (inactive).

Take `CCSc1ccc2c(c1)N(CCCN1CCN(C)CC1)c1ccccc1S2`: the “activity change, positive = activation” value is -37.3% [at 25.6 µM] (inactive).

Consider `CCCc1nc(C(C)(C)O)c(C(=O)OCc2oc(=O)oc2C)n1Cc1ccc(-c2ccccc2-c2nn[nH]n2)cc1`, for which the “activity change, positive = activation” value is -57.1% (inactive).

`C[C@@](Cc1ccc(O)c(O)c1)(NN)C(=O)O`: the “activity change, positive = activation” value is -70.1% (inactive).

On to `O=C(CCCCCCCCCCCCC1CCCC1)Nc1ccc(S(=O)(=O)c2ccc(NC(=O)CCCCCCCCCCCCC3CCCC3)cc2)cc1`, for which the “activity change, positive = activation” value was -38.7% (inactive).

For `CC/C=C\C/C=C\C/C=C\CCCCCCCC(=O)O`, the “activity change, positive = activation” value was -62.5% (inactive).
